Among all 310,000 compounds or so, about 14,000 (4.5%) showed an effect of 50% or more. Effects have a minus sign here. Many of the other results were omitted from the sample, so strong results are more common in it than they were.
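Note: peak tail current of the secondary pulse compared with the same well before compound.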

For the test, the target named is human ether-à-go-go-related gene (hERG) potassium channel (human, UniProt Q12809). Nature of the test: primary screen, population patch clamp on CHO cells stably expressing hERG; higher = less effect of the substance.
human ether-à-go-go-related gene (hERG) potassium channel, sequence (Q12809 whole entry, looked up): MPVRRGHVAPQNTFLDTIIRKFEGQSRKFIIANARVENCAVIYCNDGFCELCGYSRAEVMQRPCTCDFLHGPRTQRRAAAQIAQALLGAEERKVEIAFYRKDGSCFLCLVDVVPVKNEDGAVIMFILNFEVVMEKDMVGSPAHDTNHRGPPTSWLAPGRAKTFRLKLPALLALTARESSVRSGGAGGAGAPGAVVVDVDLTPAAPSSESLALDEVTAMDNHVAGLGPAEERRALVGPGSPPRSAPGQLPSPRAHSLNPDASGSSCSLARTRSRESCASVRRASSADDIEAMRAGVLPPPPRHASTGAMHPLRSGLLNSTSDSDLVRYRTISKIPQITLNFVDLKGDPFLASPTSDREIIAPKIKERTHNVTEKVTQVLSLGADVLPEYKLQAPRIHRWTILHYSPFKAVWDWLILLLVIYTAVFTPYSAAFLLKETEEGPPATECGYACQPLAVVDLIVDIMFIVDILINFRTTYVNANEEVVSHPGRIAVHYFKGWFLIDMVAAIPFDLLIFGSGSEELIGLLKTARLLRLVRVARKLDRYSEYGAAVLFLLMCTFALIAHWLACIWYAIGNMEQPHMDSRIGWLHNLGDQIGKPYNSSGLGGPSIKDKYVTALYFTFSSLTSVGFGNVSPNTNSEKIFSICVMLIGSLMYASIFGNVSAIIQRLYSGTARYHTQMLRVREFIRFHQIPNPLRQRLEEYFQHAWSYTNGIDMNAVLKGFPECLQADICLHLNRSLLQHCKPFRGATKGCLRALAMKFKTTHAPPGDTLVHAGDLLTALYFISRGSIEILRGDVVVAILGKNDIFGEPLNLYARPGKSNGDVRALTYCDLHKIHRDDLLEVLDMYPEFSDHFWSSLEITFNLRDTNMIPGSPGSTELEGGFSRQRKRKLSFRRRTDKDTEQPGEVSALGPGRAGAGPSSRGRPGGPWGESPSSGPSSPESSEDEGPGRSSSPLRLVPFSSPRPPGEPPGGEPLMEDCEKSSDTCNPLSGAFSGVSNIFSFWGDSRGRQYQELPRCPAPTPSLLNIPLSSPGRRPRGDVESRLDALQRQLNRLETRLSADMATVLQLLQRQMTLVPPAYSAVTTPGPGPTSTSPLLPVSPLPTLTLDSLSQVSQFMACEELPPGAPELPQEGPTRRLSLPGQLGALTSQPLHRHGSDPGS
With `COc1ccccc1NC(=O)Cn1c([N+](=O)[O-])cnc1C`, the “hERG current change (%, negative = inhibition) at 10uM” value is recorded as 11%.
The figure for `COc1ccc2oc(C(=O)OCC(=O)NC3CC3)c(C)c2c1` is 11%; for `COCCNC(=O)c1cc(-c2ccccc2)nn1CC1CC(c2cccc([N+](=O)[O-])c2)=NO1` (stereo not shown) it is -50.6%; for `CC(=O)n1cc([C@@H]2C=C(C(=O)N3CCN(Cc4ccccc4)CC3)O[C@H](OCc3ccc(CO)cc3)C2)c2ccccc21` it is -10.1%.
For the compound `Cc1nnc2ccc(-c3cccc(C(F)(F)F)c3)nn12`, the “hERG current change (%, negative = inhibition) at 10uM” value stood at -9.04%.
Turning to `CCOC(=O)N1CCN(CC(O)COCc2ccccc2)CC1.Cl` (stereo not shown), the “hERG current change (%, negative = inhibition) at 10uM” value came to -4.06%.
Then `COc1ccc(OC)c(CCNC(=O)C2CCN(c3ncnc4c3nc3n4CCCCC3)CC2)c1`, with -0.169%; and `COc1ccccc1/C=C/C(=O)NCC(=O)N1CCC(N(C)C2CCCC2)CC1`, with -35%; and `CCOC(=O)Cn1c(=N)n(Cc2ccccc2F)c2ccccc21.Cl`, with -28.3%.
The figure for `CC(=O)N1CCN(CC(=O)Nc2ccc(C#N)c(Cl)c2)CC1` is -71.7%; for `Cc1ccccc1-c1ccc(Nc2ccc(N3CCOCC3)cc2)nn1` it is -76%; for `CCOc1ccccc1C1CC(c2ccc(Br)cc2)Nc2nc(N)nn21` (stereo not shown) it is -55.1%.
Turning to `c1ccc(OCCN2CCN(Cc3nc(-c4ccc5c(c4)OCO5)no3)CC2)cc1`, the “hERG current change (%, negative = inhibition) at 10uM” value is given as -51.5%.
Then `CC(C)CC(=O)Nc1nc2c(c(=O)[nH]1)CCCC2`, with 17.9%.
In the case of `COc1ccccc1-c1noc(-c2ccccc2C(=O)Nc2ccccc2)n1`, the “hERG current change (%, negative = inhibition) at 10uM” value was 13.9%.
Turning to `COc1ccc(CC2(CO)CCN(Cc3cccnc3)CC2)cc1`, the “hERG current change (%, negative = inhibition) at 10uM” value was -40.3%.
Then `CC(=O)N1c2c(cc(Br)cc2S(=O)(=O)NCc2ccccc2)CC1C` (stereo not shown), with -35.5%; and `CC(CCc1ccccc1)NC(=O)CN1CCN(Cc2ccccc2)C1=O` (stereo not shown), with -18.2%; and `CCOc1ccc(NC(=S)NC(=O)Cc2ccccc2)cc1`, with 25.5%.
The figure for `Cc1nc2ccccc2c(=O)n1-c1cccc(O)c1` is 14.1%; for `CSc1ccc(/C=N/N2CCN(Cc3ccc(Cl)cc3)CC2)cc1` it is 8.01%; for `O=C(O)CC1SC(N/N=C/c2ccc(Br)cc2)NC1=O` (stereo not shown) it is 6.6%.
The figure for `O=C(Nc1nnc(S(=O)(=O)N2CCOCC2)s1)c1ccccc1F` is 16.7%.
On to `C=CCn1c(-c2cccs2)nc2ccccc21`, for which the “hERG current change (%, negative = inhibition) at 10uM” value amounted to 3.12%.
The figure for `CC(NC(=O)CCNC(=O)c1ccc(Br)cc1)c1ccc(S(N)(=O)=O)cc1` (stereo not shown) is 15.3%.
The figure for `COc1cc(C(=O)NCCC2=CCCCC2)ccc1OC1CCN(C(C)=O)CC1` is 2.98%.
Then `COC(=O)c1ccc(Oc2nc(NC(C)(C)C)nc(N3CCOCC3)n2)cc1`, with -16.1%.
Regarding `CCOCCc1nnc(NC(=O)C2CC(=O)N(c3ccc(OCC)cc3)C2)s1` (stereo not shown), the “hERG current change (%, negative = inhibition) at 10uM” value stood at -18.1%.
Then `COc1ccccc1-n1cc(CN2CCCC(CO)(Cc3cccc(Cl)c3)C2)cn1` (stereo not shown), with -49.5%; and `Fc1ccc(C(CCNCc2ccccn2)c2ccc(Cl)cc2)cc1` (stereo not shown), with -77.5%.
The figure for `Cc1nc2cc(-c3cccc(F)c3)nn2c(C)c1CCC(=O)NC(C)CCc1ccco1` (stereo not shown) is -70.6%; for `COc1ccc(N2CCC(CNC(=O)Nc3cccc(OC)c3)C2)cc1` (stereo not shown) it is -15.7%.
Then `Cc1ccc(OCCC(=O)OCC(=O)Nc2cc(S(=O)(=O)N(C)C)ccc2C)cc1`, with -26.6%; and `O=C1N(C2CCCC2)C[C@@H]2C[C@@H](c3cn[nH]c3-c3ccc(Cl)cc3)N3CCC[C@@]123`, with -37.8%; and `CCOc1cccc(C2C(C(=O)c3ccc(C)o3)=C(O)C(=O)N2c2nccs2)c1` (stereo not shown), with 0.752%.
For `Cc1ccccc1N1CCN(C2CCCN(C(=O)COc3ccccc3)C2)CC1` (stereo not shown), the “hERG current change (%, negative = inhibition) at 10uM” value was -62.7%.
Then `O=C(CSc1nnc(NC2CCCCC2)s1)NC1CCS(=O)(=O)C1` (stereo not shown), with -0.507%; and `NC12CC3CC(C1)CC(CO)(C3)O2`, with 8.54%; and `COCCN(C(=O)COC(=O)c1cccc2ccccc12)c1c(N)n(Cc2ccccc2)c(=O)[nH]c1=O`, with -0.159%.
Then `NC(=O)NC(CC(=O)NCCc1ccc(S(N)(=O)=O)cc1)c1ccccc1Cl` (stereo not shown), with 6.81%; and `CCOc1ccc(C(=O)Nc2ccc(CN3CCOCC3)cc2)cc1Cl`, with -56%.
Consider `O=C(Nc1ccc(Nc2ccncc2)cc1)c1ccc([N+](=O)[O-])cc1`, for which the “hERG current change (%, negative = inhibition) at 10uM” value is on record as -59.5%.
Take `Cc1cccnc1NC(=O)CNC(=O)C12CC3CC(CC(Cl)(C3)C1)C2`: the “hERG current change (%, negative = inhibition) at 10uM” value came to 13%.

The values are drawn from publication PMC4336329 (PLoS ONE, 2015).
